The target in assay [1] is Lysosomal acid glucosylceramidase (Homo sapiens) (UniProt P04062). Briefly: Glucocerebrosidase-p2 (AID 348; in the data active = potency below about 10 µM; note: potency is the fitted concentration of half-maximal effect). The settings on record: purified GBA, blue fluorogenic substrate, 40 min. The essentials:
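Compounds titrated from 0.6 nM upwards against 0.2 nM enzyme in pH 5.9 citric acid/KH2PO4, taurocholate, tween-20; blue fluorogenic substrate 80 uM, 40 min room temperature, stopped and read Ex 365/Em 440 for AC50.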

A short description of assay [2]: AP1 Signaling Pathway (AID 357; active = well fitted curve in either direction with a large enough effect, not every such curve was filed as active;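 note: ME-180 reporter cells stimulated with EGF at its EC50 level; % is set by controls: 0 for no effect and ±100 for the full control effect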). The settings on record: ME-180 AP-1-bla reporter, EGF-induced, beta-lactamase ratio, 5 h; at 7.69 µM (top of the series) unless noted. The essentials:
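A ratiometric CCF4 readout (405 nm excitation; 460 and 530 nm emission) quantified AP-1-driven beta-lactamase in ME-180 cells after 5 h with compound and EC50 EGF; AC50 values were derived for activators and inhibitors.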

The target of assay [3] is Cytochrome P450 1A2 (Homo sapiens) (UniProt P05177). Briefly: p450-cyp1a2 (AID 410; calls by dose curve; note: potency is the fitted concentration of half-maximal effect). The settings on record: recombinant CYP1A2, luciferin-ME demethylation, luminescence; series mostly up to 57 µM. In a few lines: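 Inhibition was calculated relative to 57 uM furafylline (full inhibition). The reaction used human CYP1A2 at 20nM with Luciferin-ME at its Km, 100uM, driven by an NADPH-regenerating system for 60 min at room temperature.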
Sequence of Cytochrome P450 1A2 (Homo sapiens) (P05177 whole entry, looked up): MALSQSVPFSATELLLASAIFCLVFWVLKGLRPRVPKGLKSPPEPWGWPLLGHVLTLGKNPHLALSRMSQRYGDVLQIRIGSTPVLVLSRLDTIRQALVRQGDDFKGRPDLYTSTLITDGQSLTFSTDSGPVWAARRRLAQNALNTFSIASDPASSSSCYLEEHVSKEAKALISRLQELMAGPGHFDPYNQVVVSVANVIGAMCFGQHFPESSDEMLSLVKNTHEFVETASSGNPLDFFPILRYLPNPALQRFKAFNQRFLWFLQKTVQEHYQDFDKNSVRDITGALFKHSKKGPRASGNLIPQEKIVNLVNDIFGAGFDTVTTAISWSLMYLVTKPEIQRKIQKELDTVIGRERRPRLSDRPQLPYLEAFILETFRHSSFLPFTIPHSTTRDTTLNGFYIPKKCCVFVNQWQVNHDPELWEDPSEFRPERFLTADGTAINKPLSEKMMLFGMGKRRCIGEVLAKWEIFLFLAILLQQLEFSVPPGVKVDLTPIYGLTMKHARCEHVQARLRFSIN

Assay [4] can be described thus: NFAT Signaling Pathway (AID 444; active = well fitted curve in either direction with a large enough effect, not every such curve was filed as active;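 note: carbachol stimulus at about its EC50 of 1 µM final; % is set by controls: 0 for no effect and ±100 for the full control effect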). The settings on record: Jurkat NFAT-bla M1, carbachol, beta-lactamase ratio, 5 h; at 7.69 µM (top of the series) unless noted. The essentials: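 Jurkat cells with NFAT-driven β-lactamase reporter and co-expressed M1 receptor, stimulated with carbachol (final 1 uM, ~EC50), compound titration, 5 h at 37 °C. CCF4 loaded 1 h at RT; 460/530 nm ratio gave %activity and AC50.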

The nature of assay [5]: Stat Signaling Pathway (AID 446; active = well fitted curve in either direction with a large enough effect, not every such curve was filed as active;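 note: ME-180 cervical cancer cells given 40 pM IL-6 alongside compound; SIE-controlled beta-lactamase reporter measured as 460/530 nm FRET emission ratio; % is set by controls: 0 for no effect and ±100 for the full control effect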). The settings on record: ME-180 (cervical carcinoma) SIE beta-lactamase reporter, IL-6 stimulated, 5 h; at 7.69 µM (top of the series) unless noted. In a few lines:
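ME-180 cells carrying a SIE-driven beta-lactamase reporter are stimulated with 40 pM IL-6 for 5 h at 37C in the presence of compound. The 460/530 nm FRET substrate ratio is read after 2.5 h at RT. Data are normalised to 300 pM IL-6 and to 125 nM JAK inhibitor controls.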

Assay [6] addresses Glucocorticoid receptor (Homo sapiens) (UniProt P04150). In words: GR-GFP Redistribution (AID 450;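 active = compounds whose dose series gives a full or clear partial fitted curve of increased nuclear translocation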; note: potency is the fitted concentration of half-maximal effect). The conditions noted are these: U2OS GR-GFP nuclear translocation, laser cytometry, 2 h.
For assay [7] the target is unchanged. In words: GR-EFC Redistribution (AID 451; calls by dose curve; note: potency is the fitted concentration of half-maximal effect). The settings on record: CHO-K1 GR-EFC translocation, beta-gal luminescence, 2 h. The essentials: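 CHO-K1 cells expressing nuclear EA and GR-ED fragments of b-gal; compounds titrated up to 46 uM final, 2 h at 37 C. GR nuclear translocation read as complemented b-gal luminescence after 1 h RT detection.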
Assay [8] has as its target Mitogen-activated protein kinase 10 (Mus musculus) (UniProt Q61831). In words: JNK3 AlphaScreen Assay (AID 530; active = well fitted curve in either direction with a large enough effect, not every such curve was filed as active;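 note: kinase came from lysate of stimulated human HepG2 cells; signal reports phosphorylation of biotinylated GST-cJun 1-79 at Ser73 with 10 µM ATP; % is set by controls: 0 for no effect and ±100 for the full control effect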). The settings on record: JNK3 lysate, c-Jun phosphorylation; series mostly up to 57.1 µM. The essentials:
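qHTS format: compounds tested as titrations against IL-1beta/TNF-alpha-activated HepG2 lysate JNK3 with biotin-GST-cJun substrate and 10 uM ATP at room temperature. Loss of anti-phospho-cJun AlphaScreen signal indicates inhibition.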
A general note: In Alpha technology, singlet oxygen from a donor bead excites a nearby acceptor bead.

For assay [9], the target named is Cytochrome P450 2C19 (Homo sapiens) (UniProt P33261). Briefly: qHTS Assay for Inhibitors and Substrates of Cytochrome P450 2C19 (AID 899). Note: potency is the fitted concentration of half-maximal effect; nearly all actives have a fitted effect of over 60% in size. The settings on record: recombinant CYP2C19, luciferin-H EGE luminescence; series mostly up to 57.1 µM. In a few lines: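 5 nM human CYP2C19 with 10uM Luciferin-H EGE (at KM) in 50mM KPO4, compound preincubated 10 min at 37C, then NADPH regeneration for 60 min at 37C. Luciferin read by luminescence after detection reagent; normalized to 57uM ketoconazole as full inhibition.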
Sequence of Cytochrome P450 2C19 (Homo sapiens) (P33261 whole entry, looked up): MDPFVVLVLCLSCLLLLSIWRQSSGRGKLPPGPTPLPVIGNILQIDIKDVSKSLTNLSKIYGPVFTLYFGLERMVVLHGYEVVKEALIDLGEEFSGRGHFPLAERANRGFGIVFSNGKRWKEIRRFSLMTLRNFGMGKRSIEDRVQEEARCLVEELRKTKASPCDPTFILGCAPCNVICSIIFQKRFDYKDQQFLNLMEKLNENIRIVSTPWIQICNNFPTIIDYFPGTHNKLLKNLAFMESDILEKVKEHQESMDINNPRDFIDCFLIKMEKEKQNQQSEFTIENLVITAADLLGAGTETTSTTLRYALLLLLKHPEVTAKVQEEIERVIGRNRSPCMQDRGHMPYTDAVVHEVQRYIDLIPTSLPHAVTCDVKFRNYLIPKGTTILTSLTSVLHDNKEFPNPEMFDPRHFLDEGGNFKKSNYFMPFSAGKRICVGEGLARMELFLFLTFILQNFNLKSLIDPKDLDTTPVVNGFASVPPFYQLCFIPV

Assay [10] can be described thus: Confirmation and Secondary Assay for Modulators of Hemoglobin Beta Chain Splicing at IVS2 654 locus (AID 910).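 Note: HeLa cells stably carrying EGFP split by mutant beta-globin IVS2-654 intron; % of control where 0% means no effect.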 The settings on record: HeLa EGFP-654 splicing reporter, GFP fluorescence, 48 h; series mostly up to 38.3 µM. The essentials: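 HeLa cells stably expressing EGFP interrupted by β-globin IVS2-654 intron, seeded overnight in Opti-MEM/2% FCS, then treated 2 days at 37 °C. Restored splicing read as total peak GFP intensity per well by laser scanning cytometry (488 nm excitation, 500–520 nm emission); 500 nM antisense PNA as control.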

Assay [11] is described as follows: Confirmation and Secondary Assay for Modulators of Hemoglobin Beta Chain Splicing at IVS2 705 locus (AID 930).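 Note: HeLa cells stably expressing the EGFP-705 splicing reporter; % of control where 0% means no effect.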 The settings on record: HeLa EGFP-705 splicing reporter, GFP fluorescence, 48 h; series mostly up to 38.3 µM. The essentials: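 Splice-correction reporter: EGFP cDNA split by beta-globin intron 2 bearing the 705 mutation, stably in HeLa. Compound incubation 2 days, 37C; fluorescent objects 5-250 µm summed per well.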

The nature of assay [12]: qHTS Assay for Lipid Storage Modulators (AID 1519; calls by dose curve). The conditions noted are these: Drosophila S3 cells, BODIPY lipid droplet/cell ratio, laser cytometry, cells loaded with oleic acid; for activity change, negative = inhibition: at 57.5 µM (top of the series). In a few lines: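 Cells seeded at 5,000 per well were treated with compounds over a concentration series and loaded with oleic acid (400 uM, as added). Lipid droplet fluorescence (488 nm excitation, 500-530 nm channel) was read by laser-scanning cytometry and normalized to 20 uM Triacsin C.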
In general terms: Quantitative high-throughput screening tests each substance at several concentrations.

In assay [13] the target is Ubiquitin carboxyl-terminal hydrolase 1 (Homo sapiens) (UniProt O94782). Briefly: Inhibitors of USP1/UAF1: Pilot qHTS (AID 504865).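 Note: rhodamine fluorescence freed from ubiquitin-rhodamine substrate followed over time; top concentration of the series differs between compounds; % is set by controls: 0 for no effect and ±100 for the full control effect; nearly all actives have a fitted effect of over 35% in size.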 The settings on record: purified USP1/UAF1, Ub-rhodamine cleavage fluorescence; series mostly up to 54.9 µM. The essentials: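 1nM USP1/UAF1 + cpd, 15 min RT; start w/ Ub-Rho 150nM final; kinetic FL 480/540 nm, 6 reads q60 s. Buffer 50mM HEPES pH 7.8, 0.5mM EDTA, 1mM TCEP, 0.01% Tween-20, 0.1 mg/ml BSA.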
Sequence of Ubiquitin carboxyl-terminal hydrolase 1 (Homo sapiens) (O94782 whole entry, looked up): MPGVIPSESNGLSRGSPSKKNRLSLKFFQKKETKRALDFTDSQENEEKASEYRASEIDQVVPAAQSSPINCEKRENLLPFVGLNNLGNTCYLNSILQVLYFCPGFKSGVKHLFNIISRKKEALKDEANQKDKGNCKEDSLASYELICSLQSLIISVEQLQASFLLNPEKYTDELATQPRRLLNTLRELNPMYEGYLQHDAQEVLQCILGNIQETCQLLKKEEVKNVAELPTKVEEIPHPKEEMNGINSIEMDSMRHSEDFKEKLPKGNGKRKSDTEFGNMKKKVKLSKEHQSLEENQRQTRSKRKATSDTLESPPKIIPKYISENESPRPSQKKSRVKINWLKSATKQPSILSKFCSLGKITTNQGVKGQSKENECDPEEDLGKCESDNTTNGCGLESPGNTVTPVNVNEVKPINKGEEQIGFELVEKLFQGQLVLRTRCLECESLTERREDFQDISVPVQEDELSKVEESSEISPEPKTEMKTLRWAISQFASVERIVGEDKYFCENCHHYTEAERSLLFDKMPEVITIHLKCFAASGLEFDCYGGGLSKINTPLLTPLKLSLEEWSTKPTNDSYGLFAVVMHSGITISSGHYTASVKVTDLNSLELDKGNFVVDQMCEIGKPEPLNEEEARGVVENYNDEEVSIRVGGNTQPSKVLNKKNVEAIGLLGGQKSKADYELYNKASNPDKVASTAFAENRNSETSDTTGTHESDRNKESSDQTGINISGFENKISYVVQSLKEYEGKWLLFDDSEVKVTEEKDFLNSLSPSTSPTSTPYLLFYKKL

Assay [14] is described as follows: Primary qHTS for small molecule stabilizers of the endoplasmic reticulum resident proteome: Secreted ER Calcium Modulated Protein (SERCaMP) assay (AID 1508630). Note: % is set by controls: 0 for no effect and ±100 for the full control effect. The conditions noted are these: SH-SY5Y GLuc-SERCaMP (Gaussia luciferase released on ER calcium loss) secretion, thapsigargin, luminescence; series mostly up to 38.4 µM. The essentials: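 GLuc-SERCaMP-expressing SH-SY5Y cells, pretreated 16 h with compound, are challenged with thapsigargin to empty ER calcium stores; after 4 h, coelenterazine is added directly to the medium and luminescence is imaged.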

Assay [15] addresses 3',5'-cyclic-AMP phosphodiesterase 4B (Homo sapiens) (UniProt Q07343). In words: qHTS Assay for Inhibitors of PDE-IV (AID 607; active = well fitted activation curve with a large enough effect in the main read-out, with a control signal flat, not every such curve was filed as active; note: % of control where 0% means no effect). The conditions noted are these: HEK293 ACTOne CNG channel cells, membrane potential fluorescence; series mostly up to 22.9 µM. In a few lines:
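HEK293 ACTOne cells with CNG channel (1000/well), endogenous PDE4; membrane potential dye, compounds up to 22.9 uM final. Fluorescence Ex 535/Em 590; RO 20-1724 (100 uM final) as reference.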

The target in assay [16] is Cytochrome P450 3A4 (Homo sapiens) (UniProt P08684). Briefly: qHTS Assay for Inhibitors and Substrates of Cytochrome P450 3A4 (AID 884). Note: nearly all actives have a fitted effect of over 50% in size. Note: potency is the fitted concentration of half-maximal effect. The conditions noted are these: recombinant CYP3A4, Luciferin-PPXE luminescence; series mostly up to 57.1 µM. The essentials: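 20 nM human CYP3A4 with 25 uM Luciferin-PPXE (at KM) in 200 mM KPO4, preincubated 10 min with compound; NADPH regeneration started a 60 min RT reaction. Luciferin detected by luminescence, normalized to 57 uM ketoconazole as full inhibition.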
Sequence of Cytochrome P450 3A4 (Homo sapiens) (P08684 whole entry, looked up): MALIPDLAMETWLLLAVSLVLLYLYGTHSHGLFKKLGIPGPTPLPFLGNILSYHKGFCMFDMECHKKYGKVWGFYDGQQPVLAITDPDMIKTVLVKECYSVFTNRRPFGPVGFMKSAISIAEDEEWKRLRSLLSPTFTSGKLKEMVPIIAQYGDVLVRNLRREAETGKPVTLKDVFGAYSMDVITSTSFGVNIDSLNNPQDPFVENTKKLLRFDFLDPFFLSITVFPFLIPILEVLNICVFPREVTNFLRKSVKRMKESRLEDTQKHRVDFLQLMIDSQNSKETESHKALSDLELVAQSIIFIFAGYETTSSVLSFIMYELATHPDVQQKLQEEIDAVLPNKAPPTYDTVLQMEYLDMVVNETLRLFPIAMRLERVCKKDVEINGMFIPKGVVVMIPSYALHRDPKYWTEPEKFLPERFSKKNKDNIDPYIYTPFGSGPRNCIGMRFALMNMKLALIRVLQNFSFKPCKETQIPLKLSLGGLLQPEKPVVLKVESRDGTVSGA

For assay [17] the target is unchanged. In words: qHTS Assay for Activators of Cytochrome P450 3A4 (AID 885). Note: nearly all actives have a fitted effect of over 65% in size. The settings on record: recombinant CYP3A4, Luciferin-PPXE luminescence, 60 min; series mostly up to 57.1 µM. In a few lines:
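Human CYP3A4 (20 nM) with Luciferin-PPXE at 25 uM (its KM) in 200 mM KPO4; 10 min compound preincubation, then NADPH regeneration and 60 min reaction at RT. Luciferin read by luminescence; normalized to 57 uM ketoconazole full inhibition.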

[18] abbreviates: measured here: cell count channel max response.
Setting [19] is: measured here: lipid channel max response.

Inconclusive results are not listed. Calls of active or inactive are those of the source. Unless noted, calls come from the whole dose curve; as a rule, active = well fitted curve in the direction sought with a large enough effect; inconclusive = small, poorly fitted or top-dose-only effect, or another doubt; inactive = no such curve, though single readings can be large; an effect the other way counts as inactive or inconclusive.

Consider six compounds from PubChem BioAssay (NCATS).

Sequence of Glucocorticoid receptor (Homo sapiens) (P04150 whole entry, looked up, the tested form may be a part): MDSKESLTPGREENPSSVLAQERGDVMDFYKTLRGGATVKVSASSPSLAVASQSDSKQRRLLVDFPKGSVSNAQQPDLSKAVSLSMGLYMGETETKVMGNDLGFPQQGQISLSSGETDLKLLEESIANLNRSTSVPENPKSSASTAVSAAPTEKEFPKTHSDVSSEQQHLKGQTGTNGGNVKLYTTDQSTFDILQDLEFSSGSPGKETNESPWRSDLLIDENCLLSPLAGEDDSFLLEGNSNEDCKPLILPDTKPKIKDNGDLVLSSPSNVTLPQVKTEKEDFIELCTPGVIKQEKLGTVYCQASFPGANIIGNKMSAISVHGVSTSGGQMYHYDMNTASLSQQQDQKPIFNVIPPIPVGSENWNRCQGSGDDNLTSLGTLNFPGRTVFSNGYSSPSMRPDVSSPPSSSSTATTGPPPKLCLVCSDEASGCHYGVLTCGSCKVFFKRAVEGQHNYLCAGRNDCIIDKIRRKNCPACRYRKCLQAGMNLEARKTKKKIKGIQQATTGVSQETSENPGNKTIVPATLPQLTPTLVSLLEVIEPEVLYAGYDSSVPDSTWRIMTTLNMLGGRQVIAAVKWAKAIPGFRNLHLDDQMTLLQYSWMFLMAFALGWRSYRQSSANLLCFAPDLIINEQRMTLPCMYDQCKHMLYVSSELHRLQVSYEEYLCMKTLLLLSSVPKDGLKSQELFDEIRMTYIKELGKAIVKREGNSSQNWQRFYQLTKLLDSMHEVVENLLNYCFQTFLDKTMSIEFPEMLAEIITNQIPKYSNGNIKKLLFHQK
Sequence of 3',5'-cyclic-AMP phosphodiesterase 4B (Homo sapiens) (Q07343 whole entry, looked up): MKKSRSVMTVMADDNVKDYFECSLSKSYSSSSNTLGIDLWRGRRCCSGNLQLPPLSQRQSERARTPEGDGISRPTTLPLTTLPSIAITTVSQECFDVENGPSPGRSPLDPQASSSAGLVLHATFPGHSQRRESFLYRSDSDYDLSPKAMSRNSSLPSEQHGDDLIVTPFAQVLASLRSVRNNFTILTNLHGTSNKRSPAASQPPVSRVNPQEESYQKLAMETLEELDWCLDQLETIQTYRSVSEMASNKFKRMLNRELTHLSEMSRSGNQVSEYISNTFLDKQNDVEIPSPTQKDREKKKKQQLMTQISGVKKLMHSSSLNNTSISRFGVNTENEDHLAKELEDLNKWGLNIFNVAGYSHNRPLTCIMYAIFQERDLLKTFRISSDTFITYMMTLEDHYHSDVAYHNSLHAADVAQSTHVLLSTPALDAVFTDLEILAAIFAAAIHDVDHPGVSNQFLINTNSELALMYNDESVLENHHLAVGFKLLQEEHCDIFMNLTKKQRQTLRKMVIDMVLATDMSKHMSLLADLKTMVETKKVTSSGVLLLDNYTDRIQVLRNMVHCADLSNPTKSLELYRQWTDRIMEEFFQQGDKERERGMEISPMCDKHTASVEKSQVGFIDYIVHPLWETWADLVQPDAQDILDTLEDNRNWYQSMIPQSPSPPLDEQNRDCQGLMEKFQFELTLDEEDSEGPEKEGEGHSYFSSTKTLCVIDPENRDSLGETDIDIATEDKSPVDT
Sequence of Lysosomal acid glucosylceramidase (Homo sapiens) (P04062 whole entry, looked up): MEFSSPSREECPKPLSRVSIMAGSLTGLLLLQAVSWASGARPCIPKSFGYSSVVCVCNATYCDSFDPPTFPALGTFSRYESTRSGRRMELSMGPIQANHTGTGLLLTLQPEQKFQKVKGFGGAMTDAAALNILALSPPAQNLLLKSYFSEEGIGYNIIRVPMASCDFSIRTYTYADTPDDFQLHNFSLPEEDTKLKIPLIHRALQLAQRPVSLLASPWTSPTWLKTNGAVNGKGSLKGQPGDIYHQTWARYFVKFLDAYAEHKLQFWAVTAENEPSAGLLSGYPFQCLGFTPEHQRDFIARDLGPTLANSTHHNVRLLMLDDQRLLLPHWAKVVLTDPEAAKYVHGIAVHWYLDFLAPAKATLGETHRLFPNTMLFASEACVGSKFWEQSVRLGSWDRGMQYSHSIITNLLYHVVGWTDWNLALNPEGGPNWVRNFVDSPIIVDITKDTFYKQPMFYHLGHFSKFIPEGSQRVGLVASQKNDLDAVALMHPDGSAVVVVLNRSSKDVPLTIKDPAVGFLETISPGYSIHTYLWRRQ

Consider `c1csc(CNc2ncncc2-c2ccc3c(c2)OCO3)c1`, for which the Potency in assay [1] is > 11.4 µM (inactive); in [3] it was 0.2 µM (active); in [6], > 46 µM (inactive); in assay [7] it was > 46 µM (inactive); in assay [9], 0.794 µM (active). The values for the activity change, negative = inhibition in assay [2], in assay [4] and in assay [12] were -9.82% (inactive), -6.2% (inactive) and 6.61% (inactive), respectively. The activity, negative = inhibition in [5] is 6.16% (inactive). The compound was classed as inactive in assay [8], in [10] and in [11]. Also, the max response in [12] (setting [18]) was determined as 0.346%; in assay [12] (setting [19]), 8.95%. Further, the Potency entry in [13] and in assay [14] was “inactive” throughout.

For the compound `CS(=O)(=O)Nc1cccc(-c2cncnc2NCc2cccs2)c1`, the Potency is > 11.4 µM (inactive) in assay [1]; 15.8 µM (active) in assay [3]; > 46 µM (inactive) in [6]; > 46 µM (inactive) in [7]; 0.398 µM (active) in assay [16]. Also, the activity change, negative = inhibition is 5.06% (inactive) in assay [2], 2.17% (inactive) in assay [4] and 4.63% (inactive) in assay [12]. Also, the activity, negative = inhibition in assay [5] was 12.4% (inactive). The result in assay [8], in assay [10] and in [11] was inactive. In addition, the Potency result in [15], in assay [17], in assay [13] and in assay [14] was “inactive” each time. The max response in [12] (setting [18]) came to 8.3%; in [12] (setting [19]) it was 16.7%.

With `CN1CCN(c2cc(-c3ccccc3C(F)(F)F)ncn2)CC1`, the Potency in [1] is > 11.4 µM (inactive); in assay [3], 12.6 µM (active); in [6], > 46 µM (inactive); in assay [7], > 46 µM (inactive). Besides, the activity change, negative = inhibition in [2] is 8.33% (inactive); in assay [4], -29.9% (inactive); in assay [12], 9.46% (inactive). For the same compound, the activity, negative = inhibition in assay [5] was 8.15% (inactive). For the same compound, the compound was classed as inactive in assay [8], in assay [10] and in [11]. The Potency entry in assay [15], in assay [13] and in assay [14] was “inactive” in each case. For the same compound, the max response came to 20.3% in assay [12] (setting [18]) and 26.3% in [12] (setting [19]).

Regarding `CNc1ccnc(-c2ccccc2C(F)(F)F)n1`, the Potency in assay [1] is > 11.4 µM (inactive); in assay [3] it was 12.6 µM (active); in assay [6], > 46 µM (inactive); in [7] it was > 46 µM (inactive). Further, the activity change, negative = inhibition is 1.92% (inactive) in assay [2], 5.43% (inactive) in [4] and 4.06% (inactive) in assay [12]. In addition, in [5], the activity, negative = inhibition is -22.6% (inactive). The compound was classed as inactive in [8], in assay [10] and in assay [11]. The Potency entry in assay [15], in assay [17], in assay [13] and in assay [14] was “inactive” throughout. In addition, the max response in assay [12] (setting [18]) is 2.06%; in [12] (setting [19]) it was 6.45%.

On to `COc1ccccc1-c1cncnc1Nc1ccc(F)cc1`, for which the Potency in assay [1] was > 11.4 µM (inactive); in assay [3], 7.94 µM (active); in assay [6], > 46 µM (inactive); in assay [7] it was > 46 µM (inactive); in assay [16] it was 0.158 µM (active); in assay [9] it was 5.01 µM (active). Also, the figures for the activity change, negative = inhibition in assay [2], in assay [4] and in assay [12] were -12.4% (inactive), 1.41% (inactive) and 10.5% (inactive), respectively. Further, the activity, negative = inhibition in assay [5] was 4.34% (inactive). Moreover, the compound was called inactive in [8], in assay [10] and in assay [11]. In addition, the max response in assay [12] (setting [18]) was determined as 9.46%; in [12] (setting [19]), 20.1%. Moreover, the Potency entry in [13] and in assay [14] was “inactive” each time.

With `COc1ccccc1-c1cncnc1-n1ccnc1`, the Potency in [1] was > 11.4 µM (inactive); in [3], 12.6 µM (active); in assay [6], > 46 µM (inactive); in assay [7], > 46 µM (inactive). Moreover, the activity change, negative = inhibition is -7.86% (inactive) in assay [2], 1.61% (inactive) in assay [4] and 7.28% (inactive) in [12]. For the same compound, the activity, negative = inhibition in assay [5] was 10.2% (inactive). Besides, the compound was called inactive in [8], in assay [10] and in assay [11]. For the same compound, the Potency result in assay [15], in [16], in assay [13] and in assay [14] was “inactive” in each case. In addition, the max response in assay [12] (setting [18]) stood at 19.4%; in assay [12] (setting [19]), 28.5%.
